The values below come from PMC11062922 (Nature Chemical Biology, 2023).

Where two headings read alike, the source gives them in different places.

What all share (parameters): species or system human, MV4-11 + K-562 + COLO205 + SK-N-BE2 + OVCAR-8
Test [1] relates to BMPR2. As to conditions: read-out: apparent Kd; compound concentrations:100 nM and 1000 nM (sheet 'Samples'); n = 1.
Test [2] deals with JAK2. As to conditions: read-out: apparent Kd; compound concentrations:100 nM and 1000 nM (sheet 'Samples'); n = 1.
In test [3] the test system is PRKX. As to conditions: read-out: apparent Kd; compound concentrations:100 nM and 1000 nM (sheet 'Samples'); n = 1.
Test [4] deals with ROCK2. As to conditions: read-out: apparent Kd; compound concentrations:100 nM and 1000 nM (sheet 'Samples'); n = 1.
Test [5] concerns AURKA. As to conditions: read-out: apparent Kd; compound concentrations: 100 nM and 1000 nM (sheet 'Samples'), CATDS: 7.2956934491261893E-2; n = 1.
For test [6], the system named is AURKB. The conditions noted are these: read-out: apparent Kd, compound concentrations: 100 nM and 1000 nM (sheet 'Samples'), n = 1.
In test [7] the test system is EPHB6. The conditions noted are these: read-out: apparent Kd; compound concentrations: 100 nM and 1000 nM (sheet 'Samples'), CATDS: 7.4696774901665194E-2; n = 1.
Test [8] has as its system FER. The conditions noted are these: read-out: apparent Kd; compound concentrations: 100 nM and 1000 nM (sheet 'Samples'), CATDS: 5.6438447882713398E-2; n = 1.
Test [9] concerns FES. The conditions noted are these: read-out: apparent Kd; compound concentrations: 100 nM and 1000 nM (sheet 'Samples'), CATDS: 5.2113476135959902E-2; n = 1.
The subject of test [10] is FLT3. The conditions noted are these: read-out: apparent Kd, compound concentrations: 100 nM and 1000 nM (sheet 'Samples'), n = 1.
In test [11] the test system is FLT4. As to conditions: read-out: apparent Kd; compound concentrations: 100 nM and 1000 nM (sheet 'Samples'), CATDS: 0.232544079130999; n = 1.
The subject of test [12] is IRAK3. The conditions noted are these: read-out: apparent Kd; compound concentrations: 100 nM and 1000 nM (sheet 'Samples'), CATDS: 5.7923631136655801E-2; n = 1.
Test [13] relates to MET. The conditions noted are these: read-out: apparent Kd; compound concentrations: 100 nM and 1000 nM (sheet 'Samples'), CATDS: 6.0904662121703403E-2; n = 1.
Test [14] concerns MST1R. As to conditions: read-out: apparent Kd; compound concentrations: 100 nM and 1000 nM (sheet 'Samples'), CATDS: 5.5385881905980802E-2; n = 1.
For test [15], the system named is PDGFRB. As to conditions: read-out: apparent Kd, compound concentrations: 100 nM and 1000 nM (sheet 'Samples'), n = 1.
In test [16] the test system is PLK4. The conditions noted are these: read-out: apparent Kd; compound concentrations: 100 nM and 1000 nM (sheet 'Samples'), CATDS: 9.5800604648041798E-2; n = 1.
Test [17] concerns TNK1. As to conditions: read-out: apparent Kd; compound concentrations: 100 nM and 1000 nM (sheet 'Samples'), CATDS: 0.119940011708452; n = 1.
The subject of test [18] is EGFR. The conditions noted are these: read-out: apparent Kd; compound concentrations: 100 nM and 1000 nM (sheet 'Samples'), CATDS: 9.4589689461148804E-2; n = 1.
Test [19] relates to EIF2AK1. The conditions noted are these: read-out: apparent Kd; compound concentrations: 100 nM and 1000 nM (sheet 'Samples'), CATDS: 0.14381895647439999; n = 1.
Test [20] concerns LIMK1. The conditions noted are these: read-out: apparent Kd; compound concentrations: 100 nM and 1000 nM (sheet 'Samples'), CATDS: 8.0890535197294403E-2; n = 1.
Test [21] relates to LIMK2. The conditions noted are these: read-out: apparent Kd; compound concentrations: 100 nM and 1000 nM (sheet 'Samples'), CATDS: 0.109376912936183; n = 1.
For test [22], the system named is NNT. As to conditions: read-out: apparent Kd; compound concentrations: 100 nM and 1000 nM (sheet 'Samples'), CATDS: 8.6496378870903501E-2; n = 1.
For test [23], the system named is TESK2. As to conditions: read-out: apparent Kd; compound concentrations: 100 nM and 1000 nM (sheet 'Samples'), CATDS: 9.3788253526120594E-2; n = 1.
The subject of test [24] is PIK3CD. As to conditions: read-out: apparent Kd, compound concentrations: 100 nM and 1000 nM (sheet 'Samples'), n = 1.
In test [25] the test system is CAMK2B. The conditions noted are these: read-out: apparent Kd; compound concentrations: 100 nM and 1000 nM (sheet 'Samples'), CATDS: 1; n = 1.
In test [26] the test system is RPS6KA4. The conditions noted are these: read-out: apparent Kd; compound concentrations: 100 nM and 1000 nM (sheet 'Samples'), CATDS: 0.19604885233209601; n = 1.

Regarding `CC1=C(C(=O)Nc2ccc3[nH]ncc3c2)C(c2ccc3ccccc3c2)CC(=O)N1` (stereo not drawn) [GSK270822A], the potency estimated from few doses in [1] was 2.08 µM; in [2], 0.754 µM; in test [3], 1.63 µM; in [4], 0.0679 µM.

In the case of `CN(c1ccc(NC(=O)Nc2c(Cl)cccc2Cl)cc1)c1ccnc(Nc2cccc(CS(C)(=O)=O)c2)n1` [GW809897X], the potency estimated from few doses is 0.449 µM in [5]; 0.271 µM in test [6] (CATDS: 8.8518013228777503E-2); 0.421 µM in test [7]; 1.01 µM in test [8]; 1.4 µM in test [9]; 0.00304 µM in [10] (CATDS: 0.75020516601315201). In addition, the potency estimated from few doses is 0.0316 µM in test [11]; 0.921 µM in test [12]; 0.774 µM in [13]; 1.09 µM in test [14]; 0.979 µM in test [15] (CATDS: 5.6967263110053901E-2); 0.224 µM in test [16]. Besides, the potency estimated from few doses in [17] was 0.134 µM.

With `Nc1ncnc2scc(-c3ccc(NC(=O)Cc4cc(F)ccc4F)cc3)c12.O=C(O)C(F)(F)F` [SB-731254-M], the potency estimated from few doses is 0.399 µM in test [6] (CATDS: 0.15442610034884699); 1.18 µM in test [18]; 0.457 µM in [19]; 0.0852 µM in test [10] (CATDS: 0.410073684021382); 1.91 µM in test [20]; 0.817 µM in [21]. The potency estimated from few doses in test [22] is 1.53 µM; in test [15] (CATDS: 9.2318331607570206E-2), 1.26 µM; in [23], 1.21 µM.

`COc1ccc(Nc2nccc(N3CCC(NC(=O)c4cccc(C#N)c4)C3)n2)cc1` (stereo not drawn) [GSK1379730A]: the figures for the potency estimated from few doses in test [6] (CATDS: 0.359402067500939) and in [24] (CATDS: 0.82128719253375804) were 1.45 µM and 0.177 µM, respectively.

With `Cc1ccc2c(-c3ccnc(Nc4ccc5c(c4)OCCO5)n3)c(-c3ccc(C(F)(F)F)cc3)nn2n1` [GW832467X], in [25], the potency estimated from few doses is 0.475 µM.

For the molecule `O=C1Nc2ccccc2/C1=C1\CCc2cc(O)ccc21` [GR105659X], the potency estimated from few doses in test [6] (CATDS: 0.205313587385097) was 0.856 µM; in test [10] (CATDS: 0.27070299273409698), 0.446 µM; in test [24] (CATDS: 0.42834866623309398), 0.199 µM; in test [26], 0.977 µM.
